# From the antibiotic and cytotoxicity screens of Wong et al. (2023)
# About 3,300 (8.5%) of roughly 39,000 compounds were called active. Shown is part of a subset that was picked to be rich in actives.
# Test system: HepG2
# Assay: cytotoxicity call (relative viability < 0.9)
# Conditions: 10 µM
row,Compound,cytotoxicity call
1,C[C@@H]1CCCCO[C@H](CN(C)C(=O)NC2CCCCC2)[C@@H](C)CN([C@H](C)CO)C(=O)c2cc(NC(=O)Cc3ccccc3)ccc2O1,inactive
2,C[C@H](CO)N1C[C@H](C)[C@H](CN(C)S(C)(=O)=O)Oc2ncc(C#Cc3cccnc3)cc2C1=O,inactive
3,O=C(N[C@H](NC(=S)Nc1ccc(F)c([N+](=O)[O-])c1)C(Cl)(Cl)Cl)C(c1ccccc1)c1ccccc1,active
4,COc1ccc(S(=O)(=O)Nc2ccc3c(c2)C(=O)N([C@H](C)CO)C[C@H](C)[C@@H](CN(C)C(=O)Nc2cccc4ccccc24)OCCCC[C@@H](C)O3)cc1,inactive
5,Cc1nc(CO)co1,inactive
6,CC(C)(C)c1ccc(C(O)CCCN2CCC(C(O)(c3ccccc3)c3ccccc3)CC2)cc1 (stereo not given),active
7,CO[C@H](CN(C)C(=O)c1ccc2c(c1)OCO2)[C@H](C)CN([C@@H](C)CO)S(=O)(=O)c1ccc(C)cc1,inactive
8,C[C@H]1CN([C@@H](C)CO)C(=O)Cc2cc(NC(=O)Nc3ccc(C(F)(F)F)cc3)ccc2O[C@H]1CN(C)Cc1ccc(C(F)(F)F)cc1,active
9,Cc1ccc(S(=O)(=O)Nc2ccc3c(c2)C(=O)N([C@H](C)CO)C[C@H](C)[C@H](CN(C)C(=O)Nc2ccc(C(F)(F)F)cc2)OCCCC[C@@H](C)O3)cc1,inactive
10,O=C(OCc1ccccc1)c1ccccc1,active
11,COc1ccc(NC(=O)N(C)C[C@@H]2OCCCC[C@@H](C)Oc3ccc(NC(=O)NC4CCCCC4)cc3C(=O)N([C@@H](C)CO)C[C@@H]2C)cc1,inactive
12,Cc1noc(C)c1S(=O)(=O)Nc1ccc2c(c1)C(=O)N([C@H](C)CO)C[C@H](C)[C@@H](CN(C)Cc1ccc3c(c1)OCO3)O2,inactive
13,C[C@H](CO)N1C[C@H](C)[C@H](CN(C)CC2CCCCC2)Oc2ccc(NC(=O)Nc3cccc4ccccc34)cc2C1=O,inactive
14,COc1ccc(CN(C)C[C@@H]2OCCCC[C@@H](C)Oc3ccc(NS(=O)(=O)c4cccs4)cc3C(=O)N([C@H](C)CO)C[C@H]2C)cc1,inactive
15,COc1ccccc1C#Cc1ccc2c(c1)O[C@@H](CN(C)Cc1ccncc1)[C@@H](C)CN([C@H](C)CO)S2(=O)=O,inactive
16,O=c1ccc(=O)n(CCO)[nH]1,inactive
17,CC(C)NC(=O)Nc1ccc2c(c1)C(=O)N([C@H](C)CO)C[C@H](C)[C@@H](CN(C)S(=O)(=O)c1cn(C)cn1)OCCCC[C@H](C)O2,inactive
